Reference: ChEMBL document CHEMBL3988442, “University of Dundee, Small-Polar-MMV Screening Library” (2021)
Hit rate of the full screen: of about 48,000 compounds, about 13,000 (27%) showed an effect of 50% or more. The list shows a part of the results.

tested on: Wolbachia pipientis; assay: Anti-Wolbachia Cell-Based Screen; type: functional; design: scale not given: in the data most compounds retested in dose-response had high values; conditions: 5 µM

Row | Compound | Percent Effect [%]
1 | CCc1nnsc1C(=O)NC1CCN(c2ccccn2)CC1 | -15.93
2 | Cc1cnc(C)c(N2CCN(Cc3ccc(-c4cc[nH]n4)o3)CC2)n1 | 2.715
3 | Cn1cc(C2CC3(CCN(C(=O)c4cccs4)CC3)NC2=O)cn1 (stereo unspecified) | 3.208
4 | O=C(O)C(F)(F)F.O=C(c1ccc(F)cc1)N1C[C@@H]2COC[C@]2(COc2cccnc2)C1 | 125.5
5 | CN(Cc1noc2c1CCCC2)C(=O)Cn1c(=O)cnc2ccccc21 | 5.556
6 | Fc1ccccc1Cc1noc(CN2CCCC(CN3CCCC3)C2)n1 (stereo unspecified) | -1.357
7 | CC(C)n1ncc2c1NC(=O)CC21C(=O)Nc2c(Cl)cccc21 (stereo unspecified) | -6.68
8 | COc1ccc(OC)c2c(C)cc(N(C)CCO)nc12 | -15.31
9 | CCc1nnc2n1CC(CNCc1nc(-c3ccsc3)no1)CC2 (stereo unspecified) | -16.4
10 | CCC1CN(C)c2ccccc2CN1C(=O)c1c[nH]c(=O)cc1C (stereo unspecified) | 123.4
11 | CCOc1cccc(CCNC(=O)NC2CCc3[nH]ncc3C2)n1 (stereo unspecified) | 4.598
12 | CC(Cn1cccn1)NCc1csc(-c2ccccc2)n1 (stereo unspecified) | 5.94
13 | O=C(NCC1CCOC1)c1ccc(OCC(F)(F)F)nc1 (stereo unspecified) | -6.921
14 | COc1ccccc1OCCCc1cncc(C(N)=O)c1 | -13.5
15 | CCNC(=O)COc1ccccc1N1CCCC(C)C1 (stereo unspecified) | -0.1998
16 | Cl.O=C(Nc1ccccn1)c1cncc(C2CCNCC2)n1 | 82.75
17 | CCN1CCN(C(=O)Cn2nc(C(F)(F)F)c(Br)c2C2CC2)CC1 | 81.51
18 | COc1ccc(C(=O)N2CCC3(CC2)c2ccccc2[C@@H](N)[C@@H]3O)cc1 | -1.286
19 | CC(Oc1ccc(C(=O)NCCNS(C)(=O)=O)cn1)c1ccccc1 (stereo unspecified) | 12.3
20 | COc1ccc(CN2CCCC3(CC2)CNC(=O)O3)cc1OC (stereo unspecified) | 1.159
21 | Cc1nc(CN2CCC23CCN(Cc2ccco2)CC3)cs1 | 101.3
22 | Cc1nnc2n1CC(CNCc1nc(-c3cccs3)no1)CC2 (stereo unspecified) | -7.356
23 | O=C(NC1CC1)C1CN(Cc2ccc3c(c2)OCCO3)CCN1 (stereo unspecified) | -21.08
24 | CN(C)[C@@H]1CN(C(=O)c2ccc(C#N)cc2)[C@@H]2CCCO[C@H]12.O=C(O)C(F)(F)F | 5.598

Row | Compound | Percent Effect [%]
25 | CNC(=O)C1Cn2ccnc2C2(CCN(Cc3csc(C)n3)CC2)O1 (stereo unspecified) | 2.029
26 | COc1ccccc1OCCC(=O)NCc1ncc(C)c(OC)c1C | -4.89
27 | Cc1ccsc1S(=O)(=O)N1CCc2c(c(C(=O)O)nn2CC2CC2)C1 | -2.186
28 | CC(OCc1ccccc1)C(=O)NC1CCN(CC(N)=O)CC1 (stereo unspecified) | -2.8
29 | OC(CN(Cc1ccccc1)Cc1cccnc1)c1ccco1 (stereo unspecified) | -6.799
30 | CCNC(=O)N(C)C(c1cccc(F)c1)c1ccccn1 (stereo unspecified) | 4.567
31 | O=C(C1CC1)N1CCCC(c2nc(O)cc(-c3ccncc3)n2)C1 (stereo unspecified) | 87.21
32 | Cc1nc(S(=O)(=O)CCn2cccn2)n(C2CCCCC2)c1C | -17.58
33 | Cc1c(C(=O)NCC2CCN(Cc3ccco3)C2)[nH]c2ccccc12 (stereo unspecified) | 19.49
34 | Cc1ccc(C(CNCC2CC2)N2CCOCC2)s1 (stereo unspecified) | -12.57
35 | CSc1[nH]nc(NC(=O)c2ccncc2)c1C#N | 113.4
36 | C=C(C)CN(CC)Cc1nc(C(C)(C)C)no1 | 1.625
37 | O=C(NCC1CC1)C1CN(C(=O)c2cccnc2)CC12CCOCC2 (stereo unspecified) | 0.4189
38 | Cc1nccc(-c2ccccc2)c1C(=O)N1CCC2(CN(C)C(=O)O2)C1 (stereo unspecified) | -8.281
39 | CN(C)S(=O)(=O)c1ccc(CN2CCCC2c2cccs2)o1 (stereo unspecified) | 169.9
40 | CCN(CC)C(C(=O)Nc1ccc2c(c1)CCC(=O)N2)c1ccccc1 (stereo unspecified) | -21.99
41 | Fc1cccc(CN2CCOC3(COCCN(CC4CC4)C3)C2)c1.O=C(O)C(F)(F)F.O=C(O)C(F)(F)F (stereo unspecified) | 100.6
42 | CCOc1ccc(C#N)cc1NCC(=O)NC(=O)Nc1ccccc1 | 91.19
43 | Cc1c(CNCc2nn(-c3ccccc3)c3c2CCC3)cc(C#N)n1C | -12.67
44 | CCn1cc(NC(=O)NCC(O)CN2CCCCC2)cn1 (stereo unspecified) | -8.278
45 | CCCOc1ccc(Cl)cc1CNc1ncnc2oc(C)nc12 | -1.031
46 | CC(C(N)=O)N1CCc2onc(-c3cccc(F)c3)c2C1 (stereo unspecified) | 31.58
47 | CCc1nc(CN(C)C2CCN(CC(=O)N3CCOCC3)C2)no1 (stereo unspecified) | 114.4
48 | c1cnnc(N2CCCC2CNCc2cc[nH]n2)c1 (stereo unspecified) | 6.061

Row | Compound | Percent Effect [%]
49 | CCN1CC2(CC1=O)CN(C(C)=O)CCN(C(=O)c1ccco1)C2 (stereo unspecified) | 6.232
50 | CCS(=O)(=O)N1CCC2(CC(=O)N(c3cnn(C)c3)C2)C1 (stereo unspecified) | -4.174
51 | CC(C)(C)C(O)CN1CCN(C(=O)c2cccc3[nH]ncc23)CC1 (stereo unspecified) | -4.967
52 | Cn1c(CN2CCOCC2)cc(=O)c(O)c1CN1CCCC1 | 100.1
53 | Cc1cs/c(=N\C(=O)c2c3c(nc4onc(C)c24)CCC3)[nH]1 | 113
54 | CC(=O)N1CCCC1c1ccc(CN2CCOCC2)cn1 (stereo unspecified) | 123.1
55 | CC1CCN(C(=O)[C@@H]2C[C@@H]3CCN(CC4CCOCC4)C[C@@H]3O2)CC1.O=C(O)C(F)(F)F | -4.888
56 | Cl.Cl.OC(CN1CCN(Cc2ccc(F)cc2)CC1)C1CC1 (stereo unspecified) | -6.832
57 | Cc1cccc(N2Cc3c(NC4CCCC4)ncnc3N(C)CC2=O)c1 | 95.74
58 | CC(C)c1nc2oc(C(=O)N3CCOCC3)c(N)c2c2c1CCCC2 | 100.5
59 | CCCOCCNc1nc2c(s1)c(C)nn2C | -0.9549
60 | CCN1CCc2c(sc3c2C(=O)NC(/C=C\c2ccccc2)N3)C1 (stereo unspecified) | 141.7
61 | Cn1ccnc1CNC(=O)N1CCCC(Cc2nccn2C)C1 (stereo unspecified) | -2.047
62 | CCC(C)(NCc1nc(C)c(C)o1)c1nccs1 (stereo unspecified) | -14.02
63 | Cn1ccnc1C(=O)N[C@@H]1CN(CC2CCOCC2)[C@@H]2CCCO[C@@H]21.O=C(O)C(F)(F)F | 97.93
64 | Cc1ccc(CC(NC(=O)CCS(C)(=O)=O)c2ccccn2)cc1 (stereo unspecified) | -19.62
65 | O=C(NC1CCCCC1)N1C[C@@H]2OCCN(C(=O)c3ccco3)[C@@H]2C1 | 2.504
66 | CCC(=O)NC1CCN(c2cccc(CC)c2)CC1 | -2.51
67 | CCC(C)(NC(=O)CCN1CCOC1=O)C(=O)OC (stereo unspecified) | -2.045
68 | CCCn1nccc1-c1nccnc1CC1CCN(C(C)=O)C1 (stereo unspecified) | 94.67
69 | Cc1csc2nc3n(c(=O)c12)CCN(C(=O)c1ccncc1)CC3 | 0.2415
70 | CC(C)c1cc(C(F)(F)F)n2nc(CCC(=O)O)nc2n1 | -4.305
71 | CCN(Cc1noc(CC(C)C)n1)Cc1cccc(F)c1O | 21.71
